Experimental data taken from publication PMC5540273 (PLoS ONE, 2017).

Legend:
Conditions in all cases: concentration: 1 μM, replicates: in singlicate; n = 1
PRP4 = system: PRP4
PYK2 = system: T1, PYK2
T1 construct: gene PTK2B

QSK = system: QSK
RAF1 = system: RAF1
RET = system: RET
RIOK1 = system: RIOK1
RIOK2 = system: RIOK2
RIOK3 = system: RIOK3
RIPK1 = system: RIPK1
RIPK2 = system: RIPK2
RIPK4 = system: RIPK4
RIPK5 = system: RIPK5
ROCK1 = system: ROCK1
ROCK2 = system: ROCK2
ROS1 = system: ROS1
[1] = system: RPS6KA4(Kin.Dom.1-N-terminal)
[2] = system: RPS6KA4(Kin.Dom.2-C-terminal)
[3] = system: RPS6KA5(Kin.Dom.1-N-terminal)
[4] = system: RPS6KA5(Kin.Dom.2-C-terminal)
[5] = system: T2, RSK1(Kin.Dom.1-N-terminal)
T2 construct: gene RPS6KA1
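Further: KINOMEscan kinase panel screen.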

Structure (SMILES)	%Inh (PRP4) [%]	%Inh (PYK2) [%]	%Inh (QSK) [%]	%Inh (RAF1) [%]	%Inh (RET) [%]	%Inh (RIOK1) [%]	%Inh (RIOK2) [%]	%Inh (RIOK3) [%]	%Inh (RIPK1) [%]	%Inh (RIPK2) [%]	%Inh (RIPK4) [%]	%Inh (RIPK5) [%]	%Inh (ROCK1) [%]	%Inh (ROCK2) [%]	%Inh (ROS1) [%]	%Inh [1] [%]	%Inh [2] [%]	%Inh [3] [%]	%Inh [4] [%]	%Inh [5] [%]
Cn1cncc1C(=O)NC1CCN(c2ccnc(Nc3ccc(F)cc3)n2)C1 (stereo not drawn) [GSK1379717]	35	0	0	43	0	24	0	2	2	6	33	20	0	19	0	0	0	0	0	16
COC(=O)C(Cc1ccccc1)NC(=O)NC1CCN(c2ccnc(Nc3ccc(F)cc3)n2)C1 (stereo not drawn) [GSK1379714]	33	28	0	13	21	24	0	34	18	3	0	15	9	20	24	14	0	1	18	6
COC(=O)c1cccc(NC(=O)NC2CCN(c3ccnc(Nc4ccc(OC)cc4)n3)C2)c1 (stereo not drawn) [GSK1379746]	59	0	1	23	0	43	0	0	0	4	13	0	2	44	0	14	0	17	0	3
CSc1ccc(-c2nc3n(c2-c2ccncc2)CCC3)cc1 [SKF-105561]	1	0	31	0	0	0	0	5	0	74	13	17	23	0	6	6	10	5	0	0
c1ccc(-c2ccnc3[nH]ccc23)cc1 [SB-693578]	44	5	15	41	0	14	27	0	0	18	28	7	90	88	0	0	8	5	26	28
CC(=O)c1c(C)c2cnc(Nc3ccn(C)n3)nc2n(C2CCCC2)c1=O	0	0	0	0	5	0	24	0	2	0	0	0	0	0	4	0	0	0	3	0
COc1cccc(C2=C(Nc3cc(Cl)c(O)c(Cl)c3)C(=O)NC2=O)c1 [SB-390767]	15	0	5	6	16	28	0	0	0	17	13	7	11	11	0	5	0	6	18	0
COc1cccc(CNC(=O)NC2CCN(c3ccnc(Nc4ccc(F)cc4)n3)C2)c1 (stereo not drawn) [GSK1379723]	7	3	2	12	8	30	0	0	0	7	20	10	0	0	0	0	0	7	36	2
COc1ccc(Nc2nccc(N3CCC(NC(=O)C(C)c4ccc(Cl)cc4)CC3)n2)cc1 (stereo not drawn) [GSK1379812]	18	0	0	60	38	24	0	31	22	10	0	0	15	16	40	19	0	3	42	2
O=c1cc(N2CCOCC2)nc2n(Cc3cccc(Cl)c3Cl)c3ccccc3n12 [GSK2299009]	0	29	0	10	52	42	17	32	19	32	16	0	10	0	38	24	0	16	2	31
Cc1ccc(NC(=O)c2ccc(Cl)cc2)cc1-c1ccc(C(=O)Nc2ccncc2)cc1 [GSK1398467]	46	18	0	35	0	32	0	8	0	12	9	0	0	17	8	13	0	17	49	10
COc1cccc(NC(=O)Nc2ccc(C)c(-c3ccc(C(=O)Nc4ccncc4)cc3)c2)c1 [GSK1398474]	52	13	0	78	33	27	0	0	0	0	23	0	0	0	0	18	0	12	40	16
O=C(Nc1n[nH]c2nc(-c3cccs3)c(Br)cc12)C1CCCC1 [SB-743341]	15	0	4	6	16	24	7	11	25	3	0	34	0	0	21	4	25	4	7	0
CS(=O)(=O)CCNCc1nc(-c2ccc3ncnc(Nc4ccc(OCc5ccccc5)c(Cl)c4)c3c2)cs1.Cl [GW582764]	51	1	0	13	0	0	0	0	0	68	1	0	45	38	0	17	0	3	0	25
NS(=O)(=O)c1cccc(N/C=C2\C(=O)Nc3ccc(S(=O)(=O)Cc4c(Cl)cccc4Cl)cc32)c1 [GSK398099]	19	19	11	15	0	19	0	19	0	12	14	0	0	2	0	2	0	0	0	11
Cc1ccc(NC(=O)Nc2ccc(Cl)c(C(F)(F)F)c2)cc1-c1ccc(C(=O)Nc2ccncc2)cc1 [GSK1398470]	1	4	9	90	28	30	12	13	17	0	0	0	0	0	14	0	0	17	0	2
Nc1ncnc2occ(-c3ccc4c(c3)CCN4C(=O)Cc3cc(F)ccc3F)c12 [GSK2645446]	25	0	0	0	10	37	0	0	98.6	0	0	12	12	11	2	14	0	2	1	0
CNCc1ccc2nc(NC(=O)c3ccc(C(C)(C)C)cc3)cn2c1	36	7	12	11	14	20	86	25	2	2	14	11	5	13	9	9	9	0	0	0
FC(F)(F)c1ccccc1-c1cc(-c2c[nH]nc2-c2ccccn2)ccn1 [GW679396]	5	24	0	0	11	13	0	10	12	20	0	0	9	14	6	18	0	24	0	6
CNc1nc(-c2ccc3c(N)n[nH]c3c2)cc(N2C[C@@H](C(=O)NC3CCCCC3)OC[C@H]2C)n1 [GSK2375584]	16	15	0	14	4	40	1	35	10	1	11	1	23	26	19	16	0	25	24	11
Cc1ccccc1Cn1ccn2c(=O)cc(N3CCOCC3)nc12 [GSK2269905]	14	0	0	8	0	0	0	0	0	0	0	0	0	0	0	23	0	12	0	25
